Source: ChEMBL document CHEMBL3988442, “University of Dundee, Small-Polar-MMV Screening Library” (2021)
Screen size: about 48,000 compounds; about 13,000 (27%) showed an effect of 50% or more. The list shows a part of the results.

These molecules were tested on Wolbachia pipientis (assay: Anti-Wolbachia Cell-Based Screen). Conditions: 5 µM.
Format: functional
Parameters: scale not given: in the data most compounds retested in dose-response had high values
In the case of `COc1c(F)cc(NC(=O)NCc2nncn2C2CC2)cc1F`, the “Percent Effect” value was -0.8393%.
In the case of `CN(C)C(=O)N1CCCC2(CCN(c3ccsc3)C2=O)C1` (stereo not given), the “Percent Effect” value was -73.81%.
For `CC[C@@H](c1ccccc1)n1c(C2CC2)n[nH]c1=O`, the “Percent Effect” value was 115.6%.
`O=C(c1cscn1)N1CCc2ncnc(-c3ccncc3)c2CC1` was tested, and the “Percent Effect” value was 110.3%.
In the case of `Cc1noc([C@]23COC[C@H]2CN(S(C)(=O)=O)C3)n1`, the “Percent Effect” value was 1.796%.
`Cc1c(-c2ccccc2)ncn1CC(c1cccnc1)N1CCOCC1` (stereo not given) was tested, and the “Percent Effect” value was 2.3%.
With `N#CCc1ccc(OCC(=O)N2CCCC(n3cccn3)C2)cc1` (stereo not given) the “Percent Effect” value was -0.2298%.
In the case of `CCN(CC)Cc1cn2c(n1)CN(Cc1c(C)noc1C)CC2.O=C(O)C(F)(F)F.O=C(O)C(F)(F)F`, the “Percent Effect” value was 104%.
In the case of `O=C(c1cc(COc2ccc3c(c2)OCO3)[nH]n1)N1CCCCO1`, the “Percent Effect” value was 18.38%.
With `O=C(CCN1CCCN(c2nccs2)CC1)NCC1CCCCC1` the “Percent Effect” value was -7.888%.
`CCOc1ccc(-c2c(C#N)c(N)nc3c2COCC3)cn1` was tested, and the “Percent Effect” value was 106.3%.
For `CCCc1nc(C(=O)NCCCn2nnc3ccccc32)cs1`, the “Percent Effect” value was 3.085%.
With `CNC(=O)[C@@H]1C[C@@H](N)CN1c1nnc(-c2ccccc2)s1` the “Percent Effect” value was -7.13%.
With `O=S(=O)(NC1CCCN(c2ncccn2)C1)N1CCCCCC1` (stereo not given) the “Percent Effect” value was -17.91%.
`CN1CCC(Oc2ccc(NC(=O)c3cccc(Cl)c3)cc2)CC1` was tested, and the “Percent Effect” value was -9.86%.
For `Cc1nn(-c2ccccc2)c(C)c1CC(=O)NC1CC(=O)N(C)C1` (stereo not given), the “Percent Effect” value was 10.3%.
For `COc1cccc(N2CCN(Cc3cccc(CCN)c3)CC2=O)c1`, the “Percent Effect” value was 112.7%.
With `COc1ccccc1OCc1cc(C(=O)N2CCC(C(C)O)CC2)n[nH]1` (stereo not given) the “Percent Effect” value was 7.435%.
In the case of `Cn1c2c(ccc1=O)CC(Nc1ncc(F)cn1)CC2.O=C(O)C(F)(F)F` (stereo not given), the “Percent Effect” value was -3.561%.
With `CCN(C(=O)c1ccc2nnc(C3CCN(CCOC)C3)n2c1)C(C)C.O=C(O)C(F)(F)F` (stereo not given) the “Percent Effect” value was 2.172%.
In the case of `COc1ccc(CC(=O)N2CC[C@@H]3CN(C)S(=O)(=O)[C@@H]3CC2)cc1`, the “Percent Effect” value was 96.9%.
`Cc1ccc(C(C)(O)CNC(=O)c2sccc2Br)o1` (stereo not given) was tested, and the “Percent Effect” value was 16.11%.
In the case of `CC(c1ccc(C(F)(F)F)cc1)N1CCN(CCS(C)(=O)=O)CC1` (stereo not given), the “Percent Effect” value was -14.82%.
For `CN(C)C(=O)COC[C@]12COC[C@H]1CN(CCc1ccccc1)C2.O=C(O)C(F)(F)F`, the “Percent Effect” value was 103%.
With `CCN1CCCCC1C(=O)N1CCN(C(=O)OC)CC1` (stereo not given) the “Percent Effect” value was 100.7%.
For `Cn1c(-c2ccccc2Cl)nc2cc(C(=O)NCCOCCO)cnc21`, the “Percent Effect” value was -3.34%.
For `CC(C)OC(=O)CN1N=C(C(=O)N2CCCC2)S(=O)(=O)c2ccccc21`, the “Percent Effect” value was 15.65%.
`Cc1cc(C)c(CNc2cnn(CC(O)CN(C)C)c2)c(C)c1` (stereo not given) was tested, and the “Percent Effect” value was 97.23%.
With `O=C(c1ccc[nH]1)N1C[C@H](OCc2ccccn2)[C@H]2COC[C@H]21` the “Percent Effect” value was 111.2%.
For `CCN(CC1CCCCO1)C(=O)CCNC(=O)c1ccccc1F` (stereo not given), the “Percent Effect” value was 0.5335%.
With `CCc1cccc(NS(=O)(=O)c2cc3c(c(C(=O)O)c2)OCCO3)c1` the “Percent Effect” value was 10.09%.
With `CC(=O)c1cc(CN2CCCCC2c2nc3cc(F)ccc3[nH]2)cs1` (stereo not given) the “Percent Effect” value was -8.075%.
With `OCCCN1CCOC(c2ccc(F)cc2)C1` (stereo not given) the “Percent Effect” value was 108.3%.
`Cn1ccc(C(=O)N2CCCN(CCCc3ccccc3)CC2)cc1=O` was tested, and the “Percent Effect” value was 5.22%.
With `Cc1ncc(S(=O)(=O)Nc2ccnn2C2CCCCC2)[nH]1` the “Percent Effect” value was -19.02%.
`Cc1cc(C)n(CC2(CNC(=O)C(c3ccccc3F)N(C)C)CC2)n1` (stereo not given) was tested, and the “Percent Effect” value was -12.38%.
With `Cc1ccn(CCC(=O)NCc2ccco2)n1` the “Percent Effect” value was 113.3%.
With `CN(CC(=O)NCc1ccccn1)C1CCCN(c2cccnn2)C1` (stereo not given) the “Percent Effect” value was 106.6%.
With `Cc1[nH]ncc1CCCNC(=O)N1CCOC(C)C1` (stereo not given) the “Percent Effect” value was -4.876%.
`COCc1nc2cc(NCc3scnc3C)ccc2o1` was tested, and the “Percent Effect” value was 5.426%.
In the case of `O=C(O)[C@@H]1CN(Cc2ccc3nsnc3c2)C[C@H]1c1ccncc1`, the “Percent Effect” value was 20.11%.
With `Cn1cccc1C(=O)N1CCN(Cc2cccnc2)c2ncccc2C1.O=C(O)C(F)(F)F.O=C(O)C(F)(F)F` the “Percent Effect” value was 51.12%.
For `Cc1cc(C(=O)N2CCN(C(=O)CCC3CCCCC3)CC2)n(C)n1`, the “Percent Effect” value was -12.7%.
With `CN(CCCNC(=O)c1ccccc1OCC(N)=O)CC(F)(F)F` the “Percent Effect” value was 8.203%.
For `COCC(C)NC(=O)c1nnn(-c2ccc(Br)cc2)n1` (stereo not given), the “Percent Effect” value was 4.837%.
`CCS(=O)(=O)c1ccc(N2CCC(NC(=O)c3ccccn3)CC2)cc1` was tested, and the “Percent Effect” value was 1.284%.
With `CN(C)C(=O)NCc1ncn2c1CN(S(C)(=O)=O)CCC2` the “Percent Effect” value was 2.726%.
With `CN(C)C(=O)CN1CCO[C@H]2CN(Cc3ccoc3)C[C@H]21` the “Percent Effect” value was 95.5%.
For `O=C(COCC1CC1)N1CCSCC1`, the “Percent Effect” value was -4.058%.
`CCCSCC(=O)NS(=O)(=O)c1ccc2c(c1)OCCO2` was tested, and the “Percent Effect” value was -7.969%.
With `CCN(CCc1nccs1)C(=O)c1sccc1C` the “Percent Effect” value was -15.07%.
With `CC(C)COc1cncc(NCC(O)c2ccco2)n1` (stereo not given) the “Percent Effect” value was 9.809%.
`Cn1ccnc1CN1CCC2(CC1)CCN(Cc1ccoc1)C2.O=C(O)C(F)(F)F.O=C(O)C(F)(F)F` was tested, and the “Percent Effect” value was -4.24%.
`Cc1cccc2cc(CN3CCC(N4CCCC4)CC3)c(=O)[nH]c12` was tested, and the “Percent Effect” value was -6.915%.
`Cc1nc2c(N3CCC(O)(Cn4ccnc4)CC3)ncnc2o1` was tested, and the “Percent Effect” value was 2.472%.
